# Source: PubChem
# CYP2C9 activ: human CYP2C9 activators, primary screen, biochemical, luminescence; recombinant CYP2C9, luciferin-H conversion; active compounds read high; factor 1 = untreated enzyme, 0 = blocked; Cytochrome P450 2C9 (Homo sapiens), P11712; AID 1024, 2008; activation factor at 5 µM; actives 1.4% (n = 96,000);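 active = activation factor of 2 or more for CYP2C9 at a 5 µM dose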;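 note: 0 = sulfaphenazole-blocked wells and 1 = vehicle-only wells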
# CYP2C19 activ: human CYP2C19 activators, primary screen, biochemical, luminescence. recombinant CYP2C19, luciferin-H EGE luminescence; active compounds read high; 0 = fully inhibited enzyme, 1 = untreated enzyme. Cytochrome P450 2C19 (Homo sapiens), P33261. 96,000 tested, under 10 active. AID 1025, 2008. activation factor at 5 µM;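 active = activation factor of at least 2 at 5 µM in the primary screen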;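 note: 0 = wells with 2.5 mM tranylcypromine and 1 = vehicle-only wells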
# Target sequence (P33261 whole entry, looked up): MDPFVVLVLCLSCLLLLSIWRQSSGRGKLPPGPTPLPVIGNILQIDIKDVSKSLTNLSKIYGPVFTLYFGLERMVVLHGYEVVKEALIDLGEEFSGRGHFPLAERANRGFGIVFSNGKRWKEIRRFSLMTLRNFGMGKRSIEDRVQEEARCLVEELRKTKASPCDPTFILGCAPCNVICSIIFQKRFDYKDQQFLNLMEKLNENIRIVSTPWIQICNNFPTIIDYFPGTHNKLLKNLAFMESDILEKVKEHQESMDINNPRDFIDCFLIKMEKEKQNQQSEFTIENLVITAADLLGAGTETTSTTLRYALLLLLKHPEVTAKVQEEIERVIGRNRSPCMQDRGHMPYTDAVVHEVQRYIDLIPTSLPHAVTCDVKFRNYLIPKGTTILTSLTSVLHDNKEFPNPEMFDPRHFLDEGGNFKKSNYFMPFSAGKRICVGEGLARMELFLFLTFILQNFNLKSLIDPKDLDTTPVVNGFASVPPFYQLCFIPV
# EphB4 antag: EphB4-ephrin-B2 interaction antagonists, primary screen, biochemical, TNYL-RAW peptide probe, fluorescence polarization. Ephrin type-B receptor 4 (Homo sapiens), P54760. EphB4 LBD / TNYL-RAW-Alexa532 peptide. inhibition, % at 7 µM. actives 0.15% (n = 97,000);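 active = inhibition above the screen-wide mean inhibition plus 3 SD, cut at about 15% in these data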;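 note: 0% = DMSO wells and 100% = excess unlabeled TNYL-RAW peptide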
# CYP2C19 inhib: blockers of cytochrome P450 2C19 activity – biochemical, luminescence, ADME assay, primary screen. inhibition, % at 5 µM. AID 778, 2007. P33261. CYP2C19 Supersomes, luciferin-H EGE luminescence, 30 min. actives 21% (n = 96,000);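 active = CYP2C19 inhibition above a set limit at 5 µM in the primary screen, cut at about 50% in these data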;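 note: plate controls were negative control wells for no effect and 2.5 mM tranylcypromine positive control for full effect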
# CYP2C9 inh: blockers of cytochrome P450 2C9 activity – biochemical, luminescence, ADME assay, primary screen. P11712. CYP2C9 Supersomes, luciferin-H conversion. inhibition, % at 5 µM. actives 20% (n = 96,000). AID 777, 2007;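 active = blocking of liver enzyme CYP2C9 beyond about 50% at 5 µM, limit read from the data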
# * marks the source's active call; other numbers are inactive results; nt = no result shown. Rows were chosen to be rich in hits. Some 27% of all compounds tested hit in one or more screens of this group.
SMILES,CYP2C9 activ,CYP2C19 activ,EphB4 antag,CYP2C19 inhib,CYP2C9 inh
Nc1nc(CN2CCCCCC2)nc(Nc2ccc(F)cc2)n1,1,0.8,6.3,16.2,3.2
Cc1ccc(C(=O)CSc2nc3cccnc3n2C)cc1,1.6,0.7,4.3,31.9,-55.8
Cc1cccc(S(=O)(=O)c2c(N)n(Cc3ccco3)c3nc4ccccc4nc23)c1,0,0.1,-0.6,90.8*,95.9*
O=C(Nc1ccccc1-c1ccccc1)C1CCCN(c2ncccn2)C1 (stereo not drawn),0.5,0.3,1.1,73.0*,51.1*
O=C(NCCNC(=O)C(c1ccccc1)c1ccccc1)c1ccco1,0.5,0.3,-1.7,65.5*,51.2*
COc1ccc(Nc2nnc(Cc3ccc(Cl)cc3)c(=O)[nH]2)c(OC)c1,0.4,0.6,nt,39.0,62.1*
CC(C)C(NC(=O)c1ccc(S(=O)(=O)N2CCOCC2)cc1)c1nc2ccccc2[nH]1 (stereo not drawn),0.8,0.7,-4.0,27.8,23.3
CS(=O)(=O)N(Cc1ccccc1)c1ccc(C(=O)NCc2cccnc2)cc1,0.1,0.1,-4.9,91.3*,91.2*
CC(c1ccccc1)C1CC(=O)N(CC(=O)O)C1=O (stereo not drawn),0.9,1,4.4,-0.7,6.4
CN(C)S(=O)(=O)N(Cc1ccc(Br)cc1)c1ccccc1,0.6,0.1,1.1,85.9*,41.9
O=S(=O)(NCCOC12CC3CC(CC(C3)C1)C2)c1cccc2nsnc12,1.3,0,-1.0,96.9*,-31.3
Cc1ccc(-n2c(Cc3cccs3)nnc2SCC(=O)Nc2ccc(S(N)(=O)=O)cc2)cc1,0.3,0.4,6.5,63.4*,74.1*
Cc1cc(C(=O)CSCc2nnc3n(CCC(C)C)c(=O)c4ccccc4n23)c(C)n1C,nt,nt,10.6,nt,nt
CCOCCn1c(COc2ccccc2)nc2ccccc21,0.9,0.5,-2.0,50.7*,14.7
O=C(c1ccc2c(c1)OCO2)N1CCN(c2ccccc2)CC1,0.5,0.1,0.6,87.9*,45.4
CC1CC(NC(=O)c2ncn[nH]2)CC(C)(C)C1 (stereo not drawn),1.1,0.8,-4.3,16.4,-8.1
CCn1c(SCC(=O)NCc2ccccc2)nc2c(c1=O)SC(C)C2 (stereo not drawn),0.4,0.7,3.5,30.2,61.2*
CC(CCc1ccccc1)NC(=O)CSc1nc(N)cc(N)n1 (stereo not drawn),0.8,0.4,-1.5,56.3*,22.3
CN(C(=S)Nc1ccc(F)cc1)C1(c2ccccc2Cl)CCCCC1=O (stereo not drawn),0.8,0.2,-4.2,82.8*,24.2
Cc1ccc(CNS(=O)(=O)c2ccc3oc(C(=O)O)c(C)c3c2)cc1,0.3,1.1,-0.3,-10.7,66.6*
O=C(CCCn1c(=O)[nH]c2cc(Cl)ccc2c1=O)NCCCN1CCCC1,0.3,0.9,7.3,8.4,68.8*
Cc1cn(S(=O)(=O)c2ccc(Br)cc2)cn1,0.9,0.8,2.8,24.2,11.2
CCOC(=O)C1CCCN(c2cc(C)nc3cc(-c4ccc(Cl)cc4)nn23)C1 (stereo not drawn),nt,nt,3.2,nt,nt
CC(=O)Nc1ccccc1-c1nc2ccc(C(=O)N3CCN(c4cccc(C)c4)C(C)C3)cc2[nH]c1=O (stereo not drawn),0.1,0.3,-4.3,69.6*,86.7*
Cc1nn(Cc2ccccc2Cl)c(Cl)c1/C=C/C(=O)OCC(=O)NC(N)=O,1.1,1.2,4.5,-15.3,-5.3
SMILES,CYP2C9 activ,CYP2C19 activ,EphB4 antag,CYP2C19 inhib,CYP2C9 inh
CC(C)Cc1cc(C(=O)N2CCN(C(c3ccccc3)c3ccccc3)CC2)no1,0.2,0.8,-8.3,21.3,78.7*
CCCCN(CCCC)S(=O)(=O)c1ccc(C(=O)Nc2nnc(COC)o2)cc1,0.8,1,-1.0,3.2,19.3
Cn1c(=O)cc(OCCCC(=O)Nc2ccc3c(c2)OCCO3)c2ccccc21,nt,nt,5.1,nt,nt
Clc1ccc(OCCCc2nc(-c3ccncc3)no2)c(Cl)c1,0.2,0.1,0.7,86.8*,84.1*
CN(C)C(/C=C/Nc1ccc(F)cc1F)=C(C#N)C#N,0.8,0.5,0.5,48.7,24.5
O=C(Nc1nc2ccccc2n1CCOc1ccccc1)c1ccco1,0.6,0.4,-8.2,57.9*,38.5
CCc1ccc(C(=O)N2CCN(c3ccc(F)cc3)CC2)s1,0.5,0.1,-6.1,86.8*,48.3
CC(NC(=O)Cn1cc(C(=O)C2CC2)c2ccccc21)c1ccccc1 (stereo not drawn),0.7,0.4,2.1,59.2*,30.0
CCOC(=O)C1=C(C)OC(N)=C(C#N)C1c1c(C)nn(-c2ccc(C)cc2)c1Cl (stereo not drawn),0,0,-0.3,99.9*,97.3*
CCOC(=O)c1c(NC(=O)Cn2nnc3ccccc32)sc2c1CCC(C)C2 (stereo not drawn),0.1,0.4,-4.0,60.7*,88.2*
Cc1cccc(CCNS(=O)(=O)c2ccc(S(=O)(=O)N3CCCCC3)cc2)c1,0.7,1.1,2.5,-5.9,32.0
COC(=O)C1CCN(C(=O)C(C)Oc2ccc(Cl)cc2Cl)CC1 (stereo not drawn),0.8,0.1,-2.9,89.6*,18.5
CCC(=O)c1ccc(OCC(=O)N2CCc3cc(OC)c(OC)cc3C2)cc1,0.6,0.6,-4.0,40.6,38.1
CCOC(=O)N1CCN(C/C(C)=C/c2ccccc2)CC1,0.4,0.4,-1.2,61.3*,64.9*
Cc1cc(N=Cc2cc(Cl)ccc2O)no1,1,1,-10.8,2.8,-0.5
Fc1ccccc1Cn1nnc2c(NCCc3ccccn3)ncnc21,1,0.7,nt,34.3,2.4
CCn1c2ccccc2c2cc(NC(=O)CSc3nnc(-c4ccccc4OC)n3N)ccc21,0.4,0.1,7.1,93.8*,57.6*
CC(C)c1ccc(NC(=O)C2CCCN(S(=O)(=O)c3cnc[nH]3)C2)cc1 (stereo not drawn),0.4,0.4,-6.9,61.6*,62.3*
CCC(CC)c1nnc(NC(=O)COc2ccc3c(C)cc(=O)oc3c2)s1,1,1.1,-2.0,-6.3,3.2
CC(=O)NS(=O)(=O)c1ccc(NC(=O)c2cc(-c3ccc(C)c(C)c3)nc3ccccc23)cc1,0.8,0.9,-4.3,11.7,16.5
CCOC(=O)C1=C(C)N=C2SC(C)C(=O)N2C1c1ccc(C(=O)OC)cc1 (stereo not drawn),0.4,0.3,4.8,73.2*,58.4*
Cc1ccc(S(=O)(=O)N(C)CC(=O)Nc2nc3ccccc3s2)cc1,1,0.8,0.8,16.1,2.2
Cc1cn2c(-c3ccncc3)nnc2s1,1,1,-0.6,-3.0,-0.9
COc1cc(OC)c(C2C(C#N)=C(N)OC3=C2C(=O)CC(C)C3)cc1OC (stereo not drawn),0.9,0.6,12.6,44.6,13.9
CCOC(=O)c1noc(C)c1C(=O)Nc1cccc(F)c1,1,0.6,-2.5,41.7,4.8
Cc1nn(Cc2n[nH]c(=S)n2Cc2ccccc2)c(C)c1Cl,0.8,0.5,13.7,53.2*,20.9
